In PubChem BioAssay (NCI):
This is part of a sample that, as a whole, favours compounds with a hit. Of some 79,000 tested, about 15% had one in any assay. A number with no mark means an inactive call. The source made the active and inactive calls. No stated cut-off is given here; in the data, active means growth inhibition above about 70%; inactive means the rest.

Tests used:
[1] = NCI Yeast Anticancer Drug Screen. Data for the rad50 strain (AID 155);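 further: 0% = growth of vehicle-only cultures of the same strain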; conditions: S. cerevisiae rad50 strain growth inhibition, active compounds read high
In short: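 Yeast carrying a defined DNA repair defect were exposed to test compounds, and growth was compared with vehicle-treated controls to give percent inhibition.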

[2] = NCI Yeast Anticancer Drug Screen. Data for the mec2-1 strain (AID 157); conditions: S. cerevisiae mec2-1 strain, active compounds read high
In short: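 Yeast mec2-1 mutant treated with compound. Readout: growth inhibition vs vehicle controls.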

[3] = NCI Yeast Anticancer Drug Screen. Data for the sgs1 mgt1 strain (AID 161);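 further: 0% = growth of cultures given vehicle only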; conditions: S. cerevisiae sgs1 mgt1 strain, active compounds read high
In short: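 Mutant yeast exposed to compound; growth scored against vehicle-only wells.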

[4] = NCI Yeast Anticancer Drug Screen. Data for the cln2 rad14 strain (AID 165);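 further: 0% = growth equal to vehicle treated cultures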; conditions: S. cerevisiae cln2 rad14 strain, active compounds read high
In short: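 cln2 rad14 yeast strain; compound exposure; growth inhibition read vs vehicle controls.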

[5] = NCI Yeast Anticancer Drug Screen. Data for the bub3 strain (AID 167); conditions: S. cerevisiae bub3 mutant strain, active compounds read high
In short: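 Compounds were applied to a genetically altered yeast strain carrying a cell-cycle control defect. Growth inhibition was scored against vehicle-treated controls.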

[6] = NCI Yeast Anticancer Drug Screen. Data for the mlh1 rad18 strain (AID 175); conditions: S. cerevisiae mlh1 rad18 strain growth inhibition, active compounds read high
In short: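 Yeast w/ defined DNA-repair lesions; compound exposure; growth vs vehicle controls → % inhibition.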

[7] = at 5.0 µM (retest, dose inferred, filed as 0.5)
[8] = at 50.0 µM (retest, dose inferred, filed as 5.0)

SMILES	growth inhibition [1, 7]	growth inhibition [1, 8]	growth inhibition ([1]; at 50.0 µM)	growth inhibition [2, 7]	growth inhibition [2, 8]	growth inhibition ([2]; at 50.0 µM)	growth inhibition [3, 7]	growth inhibition [3, 8]	growth inhibition ([3]; at 50.0 µM)	growth inhibition [4, 7]	growth inhibition [4, 8]	growth inhibition ([4]; at 50.0 µM)	growth inhibition [5, 7]	growth inhibition [5, 8]	growth inhibition ([5]; at 50.0 µM)	growth inhibition [6, 7]	growth inhibition [6, 8]	growth inhibition ([6]; at 50.0 µM)
CN(C)c1cc2c(cc1[N+](=O)[O-])-c1ccccc1C2O (configuration not stated)	5%	48%	91.4% (active)	-1%	28%	29.9%	0%	57%	56.6%	-4%	34%	41.4%	-6%	60%	70.5% (active)	5%	74% (active)	86.6% (active)
CC(C)CCCC(C)C1CCC2C3CC=C4OC(=O)CCC4(C)C3CCC12C (configuration not stated)	-11%	88% (active)	83.4% (active)	-2%	85% (active)	91.8% (active)	-35%	93% (active)	76.2% (active)	-2%	93% (active)	85.2% (active)	-1%	91% (active)	86.3% (active)	-1%	94% (active)	90.6% (active)
O=c1oc2c(-c3ccccc3)cccc2c(O)c1-c1ccccc1	-2%	58%	48.6%	-2%	86% (active)	60.2%	3%	87% (active)	58.9%	0%	36%	33%	-4%	79% (active)	55%	0%	81% (active)	70.5% (active)
CCC(=NCCCCCCN=C(CC)c1cc(C)cc([N+](=O)[O-])c1O)c1cc(C)cc([N+](=O)[O-])c1O.[Fe]	10%	46%	80.9% (active)	-10%	79% (active)	72.3% (active)	11%	35%	72.2% (active)	-7%	49%	70.5% (active)	-1%	70% (active)	71.7% (active)	11%	63%	80.8% (active)
Cc1cc(S(=O)(=O)c2ccc(Cl)cc2)nc(S(=O)(=O)c2ccc(Cl)cc2)c1C#N	45%	78% (active)	82.1% (active)	43%	91% (active)	87.2% (active)	99% (active)	90% (active)	85.2% (active)	99% (active)	91% (active)	84.7% (active)	99% (active)	83% (active)	80.4% (active)	42%	89% (active)	80.2% (active)
CCCCCCCCCCCCCCCCCC[N+]1(C)CCC[N+](C)(CCCCCCCCCCCCCCCCCC)CC1 (configuration not stated)	2%	26%	41.8%	-3%	17%	83.4% (active)	2%	53%	47%	0%	3%	7.9%	0%	77% (active)	50.6%	2%	24%	84% (active)
CCCCCCC(/C=C/c1c(Cl)cccc1Cl)=N\O	-4%	24%	83.4% (active)	-4%	46%	91.7% (active)	-6%	67%	91.3% (active)	-1%	12%	69.1%	-4%	53%	92.8% (active)	-10%	56%	94.2% (active)
C=CC(=O)N1C/C(=C\c2ccccc2)C(=O)/C(=C/c2ccccc2)C1	44%	75% (active)	73.8% (active)	37%	80% (active)	80.2% (active)	49%	90% (active)	71.7% (active)	39%	58%	48.2%	40%	87% (active)	78.5% (active)	50%	94% (active)	84.7% (active)
C=C(C)C1CC2=C(O1)C(=O)c1ccccc1C2=O (configuration not stated)	8%	99% (active)	91.9% (active)	0%	95% (active)	82.5% (active)	7%	99% (active)	73% (active)	-9%	37%	59.9%	59%	96% (active)	93.1% (active)	11%	98% (active)	89.8% (active)
